Here are results for eleven compounds from ChEMBL document CHEMBL3988442, “University of Dundee, Small-Polar-MMV Screening Library” (2021).

For some of these results: Entries with a potency or affinity are not part of this list.

Common to all, as to design: scale not given: direction of the effect not stated beside the values
Test [1] has as its target Protein translocase subunit SecA (Escherichia coli (strain K12)) (UniProt P10408). The experiment in a line: Assay to Identify E. coli SecA ATPase Inhibitors. The format is functional. The note with it: 30 µM.
The target in test [2] is T1, Ubiquitin-activating enzyme e1, putative (Leishmania donovani (strain BPK282A1)) (UniProt E9BSI1).
T1 sequence (whole entry): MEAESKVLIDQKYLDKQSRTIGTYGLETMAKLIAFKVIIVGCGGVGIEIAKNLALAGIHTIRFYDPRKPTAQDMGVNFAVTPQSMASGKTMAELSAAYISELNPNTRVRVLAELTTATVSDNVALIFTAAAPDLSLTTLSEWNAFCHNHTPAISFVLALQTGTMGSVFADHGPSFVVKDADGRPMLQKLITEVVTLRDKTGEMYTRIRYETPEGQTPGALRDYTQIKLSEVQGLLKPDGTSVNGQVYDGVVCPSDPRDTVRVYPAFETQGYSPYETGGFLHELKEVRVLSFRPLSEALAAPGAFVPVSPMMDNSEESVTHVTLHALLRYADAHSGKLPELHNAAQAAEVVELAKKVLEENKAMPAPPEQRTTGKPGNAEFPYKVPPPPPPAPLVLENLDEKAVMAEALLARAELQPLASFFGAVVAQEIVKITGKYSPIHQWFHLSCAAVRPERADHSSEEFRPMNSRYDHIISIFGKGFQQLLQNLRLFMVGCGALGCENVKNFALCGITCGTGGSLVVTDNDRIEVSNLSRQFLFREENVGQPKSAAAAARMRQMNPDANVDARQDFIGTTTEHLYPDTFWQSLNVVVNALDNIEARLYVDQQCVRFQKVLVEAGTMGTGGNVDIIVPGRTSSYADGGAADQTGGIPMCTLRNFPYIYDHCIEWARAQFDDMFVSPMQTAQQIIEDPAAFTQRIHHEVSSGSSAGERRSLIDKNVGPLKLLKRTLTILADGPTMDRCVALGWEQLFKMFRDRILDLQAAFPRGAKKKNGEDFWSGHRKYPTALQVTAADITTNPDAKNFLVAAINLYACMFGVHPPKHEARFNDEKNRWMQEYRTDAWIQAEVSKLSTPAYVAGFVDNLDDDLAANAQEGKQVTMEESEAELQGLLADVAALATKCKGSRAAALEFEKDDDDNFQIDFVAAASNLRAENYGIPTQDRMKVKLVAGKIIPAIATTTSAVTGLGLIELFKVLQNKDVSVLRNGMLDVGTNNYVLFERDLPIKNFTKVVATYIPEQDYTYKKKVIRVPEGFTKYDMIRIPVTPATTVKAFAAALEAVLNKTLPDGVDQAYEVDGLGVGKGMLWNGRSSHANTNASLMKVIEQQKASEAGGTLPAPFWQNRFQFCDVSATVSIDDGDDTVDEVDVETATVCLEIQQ
Kind of test: Leishmania donovani Ubiquitin Activating Enzyme (LdE1). The format is functional. To be noted: 30 µM.

The target in test [3] is AMP-activated protein kinase, AMPK (Homo sapiens) (UniProt P54646+O43741+P54619+Q9UGJ0+Q9Y478+Q13131+Q9UGI9). Kind of test: AMP-dependent Kinase enzyme assay. An in vitro enzyme assay that detects ADP turnover that is directly proportional to AMPK activity. This uses naive AMPK that is activated during the assay with MK-8722. The format is functional. To be noted: 30 µM.

Test [4] concerns the target Sialic acid-binding Ig-like lectin 9 (Homo sapiens) (UniProt Q9Y336). The experiment in a line: Hs-Siglec9 ALPHAscreen SOP 20170721. The note with it: 10 µM.
The test system of another test is Trypanosoma cruzi. The experiment in a line: Trypanosoma cruzi phosphomannomutase and mannose-1-phosphate guanylyltransferase assay. Type of test: functional. The note with it: 10 µM.
Test [5] addresses T2, Arginase-2, mitochondrial (Homo sapiens) (UniProt P78540).
T2 sequence (whole entry): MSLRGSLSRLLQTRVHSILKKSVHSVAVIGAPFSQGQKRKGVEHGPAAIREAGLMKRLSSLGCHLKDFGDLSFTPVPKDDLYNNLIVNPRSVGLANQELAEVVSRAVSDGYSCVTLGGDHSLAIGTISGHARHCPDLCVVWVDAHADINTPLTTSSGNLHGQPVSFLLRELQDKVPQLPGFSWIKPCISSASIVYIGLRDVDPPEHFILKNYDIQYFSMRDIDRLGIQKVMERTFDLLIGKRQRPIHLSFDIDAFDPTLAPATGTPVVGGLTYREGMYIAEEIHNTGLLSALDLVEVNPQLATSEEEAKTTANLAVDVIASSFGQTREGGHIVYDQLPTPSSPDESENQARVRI
Kind of test: in vitro enzyme assay to detect the production of urea directly proportional to the activity of Arginase II. Further: in the data most compounds retested in dose-response had high values. To be noted: 33.3 µM. Type of test: functional.

Test [6] concerns the target T3, Proteasome subunit beta (Trypanosoma cruzi) (UniProt O96673).
T3 sequence (whole entry): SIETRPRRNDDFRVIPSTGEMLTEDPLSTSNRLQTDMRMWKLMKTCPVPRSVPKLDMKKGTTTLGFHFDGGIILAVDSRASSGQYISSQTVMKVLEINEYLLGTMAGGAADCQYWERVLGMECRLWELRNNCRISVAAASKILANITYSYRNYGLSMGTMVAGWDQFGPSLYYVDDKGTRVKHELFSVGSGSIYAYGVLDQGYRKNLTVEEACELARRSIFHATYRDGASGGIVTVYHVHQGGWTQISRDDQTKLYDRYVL
Kind of test: Trypanosoma cruzi proteasome chymotrypsin-like activity (TcProtChymo) assay. Further: in the data most compounds retested in dose-response had high values. The format is functional. To be noted: 9.37 µM.

The species named for a further test is Homo sapiens. Kind of test: To identify inhibition of the IFN signalling (Jak-Stat) pathway via expression of an eGFP reporter gene under the control of an IFN-stimulated response element (ISRE) containing MxA promoter. Type of test: functional. To be noted: 30 µM. (In general: Reporter assays use an easily measured gene product as a stand-in for the process of interest.)

Test [7] has as its target T4, Tyrosyl-tRNA synthetase, putative (Trypanosoma cruzi (strain CL Brener)) (UniProt Q4DSP6).
T4 sequence (whole entry): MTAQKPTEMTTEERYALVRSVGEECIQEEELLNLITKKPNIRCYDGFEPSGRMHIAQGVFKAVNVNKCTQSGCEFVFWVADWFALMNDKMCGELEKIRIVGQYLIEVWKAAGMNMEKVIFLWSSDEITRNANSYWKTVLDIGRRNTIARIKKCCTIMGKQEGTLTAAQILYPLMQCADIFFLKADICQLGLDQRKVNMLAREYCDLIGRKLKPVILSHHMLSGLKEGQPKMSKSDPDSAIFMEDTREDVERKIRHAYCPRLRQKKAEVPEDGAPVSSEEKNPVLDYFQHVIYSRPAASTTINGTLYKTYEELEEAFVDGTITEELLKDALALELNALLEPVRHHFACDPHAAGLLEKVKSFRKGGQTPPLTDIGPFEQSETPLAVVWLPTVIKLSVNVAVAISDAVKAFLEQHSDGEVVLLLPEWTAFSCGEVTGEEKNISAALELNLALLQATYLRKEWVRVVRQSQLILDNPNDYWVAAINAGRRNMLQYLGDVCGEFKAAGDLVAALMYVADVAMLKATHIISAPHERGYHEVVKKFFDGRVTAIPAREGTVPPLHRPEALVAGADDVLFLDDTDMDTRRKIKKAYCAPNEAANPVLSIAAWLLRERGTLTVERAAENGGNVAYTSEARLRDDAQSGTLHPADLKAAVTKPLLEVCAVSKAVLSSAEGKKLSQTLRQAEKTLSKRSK
The experiment in a line: Trypanosoma cruzi tyrosyl tRNA synthetase (TcYRS) _High Tyrosine SOP. Further: in the data most compounds retested in dose-response had high values. Type of test: functional. The note with it: 30 µM.

Test [8] has as its target T4, Tyrosyl-tRNA synthetase, putative (Trypanosoma cruzi (strain CL Brener)). Kind of test: Trypanosoma cruzi tyrosyl tRNA synthetase (TcYRS) SOP. Type of test: functional. To be noted: 30 µM.
The target in test [9] is Chromo domain-containing protein 1 (Saccharomyces cerevisiae (strain ATCC 204508 / S288c) (Baker's yeast)) (UniProt P32657). The experiment in a line: ScCHD-1 Enzyme Inhibition Assay. Further: in the data most compounds retested in dose-response had high values. Type of test: functional. To be noted: 30 µM.
Chromo domain-containing protein 1 (Saccharomyces cerevisiae (strain ATCC 204508 / S288c) (Baker's yeast)), sequence (P32657 whole entry, the tested form may be a part): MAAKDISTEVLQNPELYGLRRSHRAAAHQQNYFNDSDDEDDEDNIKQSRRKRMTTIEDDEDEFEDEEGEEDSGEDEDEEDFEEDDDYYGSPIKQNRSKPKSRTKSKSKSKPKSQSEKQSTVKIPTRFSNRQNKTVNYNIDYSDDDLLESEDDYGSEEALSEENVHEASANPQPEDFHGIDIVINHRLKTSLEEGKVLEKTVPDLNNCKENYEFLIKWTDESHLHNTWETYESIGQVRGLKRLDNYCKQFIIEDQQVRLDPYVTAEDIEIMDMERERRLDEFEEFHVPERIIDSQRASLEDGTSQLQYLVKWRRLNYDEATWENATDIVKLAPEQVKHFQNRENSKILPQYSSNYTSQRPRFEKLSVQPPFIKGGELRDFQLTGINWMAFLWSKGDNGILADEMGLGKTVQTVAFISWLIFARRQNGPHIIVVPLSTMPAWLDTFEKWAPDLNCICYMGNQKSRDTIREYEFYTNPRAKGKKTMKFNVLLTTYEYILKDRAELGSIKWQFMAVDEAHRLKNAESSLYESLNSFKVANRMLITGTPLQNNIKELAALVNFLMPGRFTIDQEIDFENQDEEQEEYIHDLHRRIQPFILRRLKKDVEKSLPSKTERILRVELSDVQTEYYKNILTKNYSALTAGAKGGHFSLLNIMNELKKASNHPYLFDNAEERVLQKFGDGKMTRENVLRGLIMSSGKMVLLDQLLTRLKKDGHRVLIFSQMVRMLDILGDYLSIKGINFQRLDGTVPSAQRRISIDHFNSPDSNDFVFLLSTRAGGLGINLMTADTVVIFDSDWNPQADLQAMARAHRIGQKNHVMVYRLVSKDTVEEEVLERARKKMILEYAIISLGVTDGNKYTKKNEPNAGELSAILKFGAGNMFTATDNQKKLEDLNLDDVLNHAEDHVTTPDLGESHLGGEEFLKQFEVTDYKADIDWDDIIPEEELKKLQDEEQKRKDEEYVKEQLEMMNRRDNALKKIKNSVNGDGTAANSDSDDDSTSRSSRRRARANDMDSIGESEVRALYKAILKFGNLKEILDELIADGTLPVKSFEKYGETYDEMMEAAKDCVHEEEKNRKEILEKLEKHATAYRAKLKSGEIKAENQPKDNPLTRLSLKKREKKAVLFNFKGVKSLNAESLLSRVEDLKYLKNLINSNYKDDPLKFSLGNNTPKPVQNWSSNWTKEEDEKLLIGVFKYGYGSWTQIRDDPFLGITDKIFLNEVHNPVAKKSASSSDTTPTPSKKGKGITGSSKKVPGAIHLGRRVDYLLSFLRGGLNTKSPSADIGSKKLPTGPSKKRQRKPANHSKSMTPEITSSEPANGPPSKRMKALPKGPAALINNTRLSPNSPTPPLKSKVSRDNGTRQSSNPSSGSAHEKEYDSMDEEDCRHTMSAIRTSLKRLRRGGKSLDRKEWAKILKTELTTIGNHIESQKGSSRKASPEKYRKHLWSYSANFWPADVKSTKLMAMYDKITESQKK

Protein translocase subunit SecA (Escherichia coli (strain K12)), sequence (P10408 whole entry): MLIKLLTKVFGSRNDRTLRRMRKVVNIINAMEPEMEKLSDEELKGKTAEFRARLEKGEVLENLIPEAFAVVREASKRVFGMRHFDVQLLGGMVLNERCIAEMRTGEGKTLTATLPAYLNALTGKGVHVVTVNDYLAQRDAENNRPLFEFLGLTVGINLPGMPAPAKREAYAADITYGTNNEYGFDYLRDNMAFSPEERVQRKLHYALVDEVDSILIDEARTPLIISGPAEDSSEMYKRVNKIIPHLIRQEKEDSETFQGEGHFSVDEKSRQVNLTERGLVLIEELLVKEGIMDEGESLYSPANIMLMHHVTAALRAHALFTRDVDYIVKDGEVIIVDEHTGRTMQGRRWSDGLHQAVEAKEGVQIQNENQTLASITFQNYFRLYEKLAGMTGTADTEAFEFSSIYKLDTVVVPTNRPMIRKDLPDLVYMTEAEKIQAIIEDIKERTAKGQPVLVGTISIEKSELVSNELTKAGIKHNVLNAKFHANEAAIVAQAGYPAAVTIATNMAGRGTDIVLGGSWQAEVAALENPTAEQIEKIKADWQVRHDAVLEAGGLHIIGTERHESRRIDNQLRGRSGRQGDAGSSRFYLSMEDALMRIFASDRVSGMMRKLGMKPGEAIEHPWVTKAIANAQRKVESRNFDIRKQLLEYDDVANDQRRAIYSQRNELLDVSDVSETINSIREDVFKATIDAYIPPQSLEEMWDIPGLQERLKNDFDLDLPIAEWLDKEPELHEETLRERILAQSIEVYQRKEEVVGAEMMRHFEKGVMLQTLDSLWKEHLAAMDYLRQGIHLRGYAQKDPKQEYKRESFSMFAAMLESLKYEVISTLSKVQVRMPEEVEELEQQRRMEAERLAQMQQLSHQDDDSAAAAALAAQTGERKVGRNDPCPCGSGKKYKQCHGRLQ
Sialic acid-binding Ig-like lectin 9 (Homo sapiens), sequence (Q9Y336 whole entry): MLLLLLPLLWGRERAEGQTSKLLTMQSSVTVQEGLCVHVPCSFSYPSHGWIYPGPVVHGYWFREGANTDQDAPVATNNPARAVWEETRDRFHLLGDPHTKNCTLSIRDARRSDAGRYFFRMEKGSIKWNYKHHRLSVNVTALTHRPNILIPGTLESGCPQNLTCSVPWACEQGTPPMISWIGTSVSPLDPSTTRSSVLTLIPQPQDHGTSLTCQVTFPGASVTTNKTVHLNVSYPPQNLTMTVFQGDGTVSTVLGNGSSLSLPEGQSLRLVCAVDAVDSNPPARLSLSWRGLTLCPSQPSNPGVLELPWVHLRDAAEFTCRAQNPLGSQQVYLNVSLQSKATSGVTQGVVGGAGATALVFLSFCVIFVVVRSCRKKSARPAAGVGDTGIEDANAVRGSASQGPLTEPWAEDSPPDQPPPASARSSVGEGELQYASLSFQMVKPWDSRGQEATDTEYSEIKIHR

In the case of `CC(=O)NCc1ccc(C(=O)N2CCCCC2Cn2cccn2)o1` (stereo unspecified), the Percent Effect in [1] is -1.39%; in [2] it was 27%; in [3] it was -1.91%; in test [4], -5%; in the test with Trypanosoma cruzi, 4.18%; in test [5] it was -5.36%. The Percent Effect is 14.4% in test [6]; 17.1% in the test filed under Homo sapiens; 1.98% in test [7]; 18.3% in test [8]; -6.26% in [9].

As to `COc1ccc(NC(=O)CCc2c(C)nc3cc(O)nn3c2C)cn1`, the Percent Effect in test [1] was -3.54%; in [2], 0%; in test [3], -317%; in test [4], 9.4%; in the test on Trypanosoma cruzi, 6.18%; in test [5], 0.356%. Moreover, the Percent Effect was 8.62% in test [6]; 25.5% in the test filed under Homo sapiens; 7.77% in test [7]; 21.9% in test [8]; -8.7% in [9].

Take `CC(C)CN1CCC2(C=C(C(=O)N3CCCC3)c3ccccc32)CC1`: the Percent Effect in test [1] is -2.44%; in test [2] it was 0%; in [3] it was -1.76%; in [4], 3.68%; with Trypanosoma cruzi, -6.76%; in test [5], -56.8%. Besides, the Percent Effect in test [6] was 7.35%; in the test listed under Homo sapiens, 1.33%; in [7], 5.21%; in test [8], 10%; in test [9], -7.39%.

`O=C(c1ccco1)N1CCOCC2(CCN(C3CCOCC3)C2)C1` (stereo unspecified): the Percent Effect in test [1] is -0.734%; in test [2] it was 1.33%; in [3], -1.65%; in test [4], 3.4%; with Trypanosoma cruzi, -7.47%; in test [5], -2.29%. For the same compound, the Percent Effect in test [6] is 7.95%; in the test filed under Homo sapiens, 2.53%; in test [7] it was 0%; in [8] it was 5.13%; in test [9], -6.06%.

`Cn1c(CN2CCCC2)nnc1C1CCCN(C(=O)C2CCOCC2)C1` (stereo unspecified): the Percent Effect in test [1] is -3.02%; in test [2], 5.41%; in [3], -5.63%; in test [4], 28.6%; with Trypanosoma cruzi, 5.99%; in test [5], 22.9%. The Percent Effect in test [6] was 8.1%; in the test filed under Homo sapiens, 6.46%; in [7], 4.76%; in test [8], 4.88%; in test [9] it was -11.7%.

With `CC(C(=O)NCCOc1cccc(Cl)c1)n1cncn1` (stereo unspecified), the Percent Effect was -1.19% in test [1]; 17.7% in test [2]; -0.802% in test [3]; -7.8% in [4]; 2.55% in the test on Trypanosoma cruzi; 3.42% in test [5]. Besides, the Percent Effect is 7.94% in test [6]; -10.4% in the test filed under Homo sapiens; -2.46% in test [7]; 13.9% in test [8]; -5.29% in test [9].

As for `CCNc1cc2c(nn1)CCN(C(=O)Cc1noc3ccccc13)C2`, the Percent Effect was -6.38% in [1]; 13.2% in test [2]; -1.77% in test [3]; 6.44% in [4]; 5.51% with Trypanosoma cruzi; 0% in [5]. For the same compound, the Percent Effect is -3.47% in test [6]; 5.21% in the test listed under Homo sapiens; 4.43% in test [7]; 16.1% in [8]; -4.69% in test [9].

As for `COc1cc(NC(=O)Cn2ccc3sc(C)cc3c2=O)cc(OC)c1`, the Percent Effect in test [1] is 0.749%; in [2], 0%; in test [3], 8.38%; in test [4], 5.78%; with Trypanosoma cruzi, -5.42%; in [5] it was 17.4%. The Percent Effect in [6] is 7.49%; in the test filed under Homo sapiens, 2.45%; in test [7], 1.06%; in test [8], 11.5%; in test [9] it was -0.379%.

Regarding `CN(Cc1ncc[nH]1)S(=O)(=O)c1cccc(C(=O)N2CCOCC2)c1`, the Percent Effect was -6.58% in test [1]; 5.48% in test [2]; 4.01% in test [3]; 0.744% in test [4]; -1.76% with Trypanosoma cruzi; 1.82% in [5]. Besides, the Percent Effect in [6] was 7.1%; in the test listed under Homo sapiens it was 0.0404%; in test [7], 2.15%; in test [8], 7.5%; in [9], -7.89%.

In the case of `Cc1cc(CN2CCN(c3nn4cc(C)nc4s3)CC2)on1`, the Percent Effect was -0.836% in test [1]; 16.5% in test [2]; 4.65% in test [3]; 3% in test [4]; -0.923% in the test with Trypanosoma cruzi; 0.215% in test [5]. For the same compound, the Percent Effect in test [6] was 20.4%; in the test listed under Homo sapiens, 6.94%; in [7], 7.29%; in [8], 15.2%; in test [9], -20.7%.

In the case of `N#CCCN(CCC#N)C(=O)CN1CCCC1Cc1cccc(F)c1` (stereo unspecified), the Percent Effect is -3.46% in test [1]; 0% in test [2]; -6.01% in test [3]; -7.53% in test [4]; 3.32% in the test with Trypanosoma cruzi; 1.25% in test [5]. The Percent Effect in test [6] was 24.6%; in the test filed under Homo sapiens, -17.1%; in test [7] it was 7.92%; in test [8], 8.54%; in test [9] it was 0.083%.
